# The whole screen tested about 50,000 compounds, of which about 800 (1.6%) showed an effect of 50% or more. Only a selection was taken, and strong results are over-represented in it overall.
# Biological target: Bcl-2-like protein 10 (Homo sapiens) (UniProt Q9HD36)
# Assay: TR3 peptide-Bcl-B binding displacers, biochemical primary FP assay, phenotype converters (AID 1240);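 note: 0% = Bcl-B with tracer peptide and DMSO and 100% = tracer peptide lacking Bcl-B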
# Details: GST-Bcl-B / FITC-TR3 peptide fluorescence polarization; stronger effect = higher value; compound at 3.75 mg/L
# Chain of Bcl-2-like protein 10 (Homo sapiens) (Q9HD36 whole entry, looked up): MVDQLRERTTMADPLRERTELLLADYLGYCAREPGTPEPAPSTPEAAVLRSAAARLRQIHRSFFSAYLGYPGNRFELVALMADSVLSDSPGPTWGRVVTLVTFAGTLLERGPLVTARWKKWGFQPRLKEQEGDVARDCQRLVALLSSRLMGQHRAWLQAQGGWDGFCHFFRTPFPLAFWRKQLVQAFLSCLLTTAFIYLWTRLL
row,Compound,displacement [%]
1,O=c1c2ccccc2[nH]c(=S)n1-c1ccccc1,-9.7
2,O=C1NC(=O)C(=Cc2ccc3c(c2)OCO3)C(=O)N1,0.3
3,Cc1cc(C=C2C(=O)NC(=O)NC2=O)c(C)n1-c1ccc(N(C)C)cc1,0.1
4,O=C1NC(=O)N(Cc2ccccc2)C(=O)/C1=C/c1ccc2c(c1)OCO2,13.8
5,CC1(C)C(C(=O)Nc2cccc3ccccc23)C1(C)C,3.9
6,COc1ccc(-n2c(/C=C/c3ccco3)nc3ccccc3c2=O)cc1,-27.1
7,Cc1cc(/C=C2\C(=O)NC(=O)N(c3cccc(Br)c3)C2=O)c(C)n1C,126
8,COc1cc(C=C2C(=O)NC(=O)NC2=O)ccc1OCc1ccc(C(=O)O)cc1,0.6
9,O=[N+]([O-])c1ccc(CCNC2CCCCC2)cc1,3.9
10,COc1ccc(C=C2C(=O)NC(=O)NC2=O)cc1OCc1ccc(Cl)cc1Cl,150
11,O=C1NC(=S)NC(=O)C1=Cc1cccc(OS(=O)(=O)c2ccc3ccccc3c2)c1,3.4
12,O=C1NC(=O)C(=Cc2ccccc2)C(=O)N1,-4.2
13,Cc1cc(C=C2C(=O)NC(=S)NC2=O)c(C)n1-c1ccc(Cl)cc1,36.9
14,O=C1NC(=O)C(=Cc2ccc(-c3cc([N+](=O)[O-])ccc3O)o2)C(=O)N1,109
15,CC(C)CCn1c(=O)c(C(=O)Nc2ccc(I)cc2)c(O)c2ccccc21,7.1
16,COc1ccc(CN2CCN(C(=O)Cc3ccccc3)CC2)cc1Br,-10

row,Compound,displacement [%]
1,Cc1ccc(N2C(=O)NC(=O)/C(=C\c3ccc(-c4ccc(Cl)c(C(=O)O)c4)o3)C2=O)cc1,6.3
2,O=C(CNS(=O)(=O)c1ccccc1)Nc1ccc(Br)cc1C(=O)c1ccccc1,12
3,Cc1cc(/C=C2\C(=O)NC(=O)N(c3ccc(Cl)cc3)C2=O)c(C)n1C,1.7
4,CCc1ccc(/C=C2/C(=O)NC(=O)N(c3ccc(OC)cc3)C2=O)cc1,-18.1
5,Cc1cc(C=C2C(=O)NC(=S)NC2=O)c(C)n1-c1ccccc1,104
6,Cc1cc(/C=C2\C(=O)NC(=S)N(c3ccccc3F)C2=O)c(C)n1C,14.1
7,O=C(Cn1c[n+]([N-][N+](=O)[O-])cn1)Nc1ccc([N+](=O)[O-])cc1,16.4
8,Cc1cccc(N2C(=O)NC(=O)/C(=C/c3ccc(-c4ccc([N+](=O)[O-])cc4C)o3)C2=O)c1,76.7
9,Clc1ccccc1CNCCc1c[nH]c2ccccc12,2
10,O=C1NC(=O)N(c2cccc(Br)c2)C(=O)/C1=C/c1ccc(-c2ccc(C(=O)O)cc2)o1,-56.7
11,O=C1NC(=O)N(c2cccc(Br)c2)C(=O)/C1=C/c1ccco1,5.2
12,Cc1cc(C=C2C(=O)NC(=O)NC2=O)c(C)n1C1CCCCC1,124
13,Cc1cc(C=C2C(=O)NC(=S)NC2=O)c(C)n1-c1ccc(F)cc1,3.8
14,CCC1CN(C)CCC1(O)c1ccccc1 (stereo unspecified),-6.1
15,O=C1NC(=S)NC(=O)C1=Cc1ccc(-c2cc(Cl)c([N+](=O)[O-])cc2Cl)o1,19.3

# Source: PubChem BioAssay AID1240 (Sanford-Burnham Center for Chemical Genomics, 2008)
